These results are taken from PubChem BioAssay (NCI).

“And” between values parts separate entries of the source, which are not always exact repeats. Identical values can stand only once. About 83,000 compounds went through this panel and 20% of them were active in at least one assay; those are over-represented in the sample as a whole.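 The test compound was applied at a single concentration to cells in 96-well plates for 48 hours, and percent growth was recorded.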 The source made the active and inactive calls.

The test system of the first assay is OVCAR-8 ovarian. In words: NCI-60 one-dose screen, 48 h (100 = growth as untreated, 0 = no growth, -100 = all killed). The note with it: 10 µM. The procedure: Growth inhibition of the OVCAR-8 human tumor cell line is measured as a screen for anti-cancer activity. Cells are grown in 96 well plates and exposed to the test compound for 48 hours. Compounds are tested at a single concentration, which is 10^-5 M for most compounds. The reported endpoint is percent growth (GI% or GIPRCNT), where numbers from 0 - 100% represent growth inhibition, and numbers from -100% - 0 represent cell death. For example, a value of 40 represents 60% growth inhibition. A value of 0 means no net growth occurred over the course of the experiment. A value of -40 indicates 40% of cells at the beginning of the experiment died by the end of the experiment. A value of -100 means all cells are dead at the end of the experiment.
NCI-60 Human Tumor Cell Lines Screen was performed using the standard one-dose NCI protocol, which is described in more detail at https://dtp.cancer.gov/discovery_development/nci-60/default.htm.
Compounds with GIPRCNT values below 10 were considered active. Activity score was based on GIPRCNT using the following formula: […]
Score is 0 for GIPRCNT values of 100 or above, 50 for GIPRCNT values of 0, and 100 for GIPRCNT values of -100.
Regarding `CC(=O)/C=C/c1ccc(OCc2ccc(Cl)cc2)cc1`, the growth is 90.1% (inactive).
On to `COc1ccc(C(=O)/C=C/c2ccc(OCc3cccc(C(F)(F)F)c3)c(OC)c2)cc1OC`, for which the growth is 67.1% (inactive).

The same assay, now with this note: 10 µM unless noted.
As to `O=C(Nc1ncc(Cc2cccc(C(F)(F)F)c2)s1)c1ccc2c(c1)OCCO2`, the growth was 23.2% (inactive).
Take `COc1cc(F)c(/C=C/c2cc(/C=C/c3cc(OC)c(OC)cc3F)n(-c3cc(F)cc(F)c3)n2)cc1OC`: the growth was 36.6% (inactive).
Consider `COc1cc(/C=N/NC(=O)CCN2c3ccccc3Sc3ccccc32)cc(OC)c1OC`, for which the growth was 86.5% (inactive).
On to `Cc1ccc(-c2nc(SCC(=O)c3ccc(C#N)cc3)[nH]c(=O)c2C#N)cc1`, for which the growth is 96.3% (inactive).
Take `N=C(N)c1ccc(-c2ccc(-c3ccc(Cl)c(Cl)c3)s2)cc1`: the growth was -17% (active).
Same read-out and setting: for `C=C1CC[C@@H]2[C@](C)(COC(C)=O)[C@H](OC(C)=O)CC[C@@]2(C)[C@@H]1CC(Nc1ccc(S(=O)(=O)Nc2nccs2)cc1)C1=CCOC1=O` (stereo not given in full) the value was 4.39% (active); for `COc1cc(Cl)cc(-c2nn(C(=O)NS(=O)(=O)c3ccc(Cl)cc3)cc2-c2ccncc2)c1`, 27.5% (inactive); for `COc1ccc(C(=O)c2ccc(OC)c(OC)c2OC)cc1`, 41.8% (inactive) and 47.4% (inactive).
For the compound `CC1=CC(C)(C)NC(=S)N1c1ccc(Cl)cc1`, the growth is 100% (inactive) and 104% (inactive).
As for `O=C1C(=C(O)c2ccccc2)C(=O)c2ccccc21`, the growth is 105% (inactive).
Still for that read-out and setting: for `CCCCCCCCCCCCCCCCCCn1cc(COc2ccc(C=O)cc2)nn1` the value was 102% (inactive); for `CCOc1nc(-c2ccccc2)cc2c(O)c(C(=O)N/N=C/c3ccc(N(C)C)cc3)[nH]c(=O)c12`, 115% (inactive).
Still for that read-out and setting: for `Cc1ccc(S(=O)(=O)OC[C@@]2(C)CC[C@]3(C)CC[C@]4(C)C(=CC[C@@H]5[C@@]6(C)CCCNC(C)(C)[C@@H]6CC[C@]54C)[C@@H]3C2)cc1` the value was -50.2% (active); for `Clc1ccc(/C=N\N2CCCCCC2)cc1`, 116% (inactive) and 98.7% (inactive).
Still for that read-out and setting: for `COC(=O)c1nc(-c2ccccc2)oc1S(=O)(=O)N(C)CCO` the value was 85.6% (inactive); for `Cc1nc2sc(C(=O)Nc3cccc(Cl)c3C)c(N)c2cc1C(O)c1ccccc1` (stereo not given), 11.8% (inactive).
Consider `CC(C)=CCc1cc(O)c(O)c2oc3cc(O)cc(O)c3c(=O)c12`, for which the growth was 51.1% (inactive).
On the same count and under the same terms, for `COc1ccc(C/C(C)=C(/c2ccc(OCCN3CCCC3)cc2)c2ccc(OC(=O)NCc3ccccc3)cc2)cc1` the value was 89.4% (inactive).
On the same count and under the same terms, for `O=C(c1ccc(Nc2nccc(NCCCNc3ccnc4cc(Cl)ccc34)n2)cc1)N1CCCCC1` the value was 34% (inactive).
The same measure, in the same setting: for `Cn1c(=O)c2c(nc(Nc3cc(=O)[nH]c(=O)[nH]3)n2Cc2ccccc2)n(C)c1=O` the value was 7.39% (active); for `O=C(O)C1C2CCC1C(O)C2` (stereo not given), 100% (inactive) and 98.1% (inactive).
Take `O=C1CCCCN1CCCCC#Cc1cccc(C#Cc2cccnc2)c1`: the growth is 89.2% (inactive).
Turning to `O=C(Nc1ccc(Cl)c(Cl)c1)Nc1ccc(Cl)c(Cl)c1`, the growth is -78.7% (active) and 23.2% (inactive).
For the compound `CCCCCCCCn1ccc2cc(NC(=O)CN3CCN(c4nc(C)cc(N5CCCCC5)n4)CC3)ccc21`, the growth was 90.2% (inactive).
Still for that read-out and setting: for `CCC(=O)Oc1cc(Cl)c(Cl)cc1Cl` the value was 96.9% (inactive); for `Nc1ccccc1SC(CC(=O)c1ccccc1)c1ccc([N+](=O)[O-])cc1` (stereo not given), 95.5% (inactive) and 95.8% (inactive).
Still for that read-out and setting: for `O=C(N/N=C/c1ccc(O)cc1O)c1cccc(Nc2ccnc(C(F)(F)F)c2)c1` the value was 22.7% (inactive); for `CCN(c1cc(-c2ccc(CN3CCC(/C=C/S(=O)(=O)c4ccccc4)CC3)cc2)cc(C(=O)NCc2c(C)cc(C)[nH]c2=O)c1C)C1CCOCC1`, 75% (inactive).
The same measure, in the same setting: for `CCCCn1c(C(=O)c2c[nH]c3ccccc23)n[nH]c1=S` the value was 93.1% (inactive); for `COc1ccc(Cn2cc(C(=O)Nc3cccnc3Nc3ccccc3)nn2)cc1`, 101% (inactive); for `COc1cc(NC2CCCCC2O)c2nc(-c3ccc(Cl)cc3)ccc2c1` (stereo not given), 85.5% (inactive) and 90.1% (inactive).
In the case of `COc1ccc2c(c1)CCNC21C(=O)Nc2c(Br)cc(Br)cc21` (stereo not given), the growth was 101% (inactive).
As for `COc1ccc(/C(C)=C(\c2ccc(OCCN3CCOCC3)cc2)c2ccc(OC(=O)C3CCCCC3)cc2)cc1`, the growth is 105% (inactive).
Still for that read-out and setting: for `NC(=O)c1c(NC(=O)/C=C/c2cccs2)sc2c1CCC(=O)C2` the value was 20.2% (inactive); for `COc1ccc(-c2ccc(-c3ccc(C(=N)N)cn3)s2)cc1Cl`, -50.5% (active).
Still for that read-out and setting: for `COc1cc2ncnc(Nc3ccc(F)c(Cl)c3)c2cc1OCC(=O)N1CCCCC1` the value was 89.2% (inactive).

The assay is the same for the next values; noted with them: 100 µM.
In the case of `CC(=O)/C=C/c1ccc(OCc2ccc(Cl)cc2)cc1`, the growth is 34.4% (inactive).
Same read-out and setting: for `COc1ccc(C(=O)/C=C/c2ccc(OCc3cccc(C(F)(F)F)c3)c(OC)c2)cc1OC` the value was 4.75% (active).
